# In PubChem BioAssay AID463173 (ICCB-Longwood Screening Facility, Harvard Medical School, 2010):
# The whole screen tested about 52,000 compounds, of which about 4,300 (8.3%) were called active. This is one part of a sample in which actives are shown more often than they occur. Cut-off read from the data, not from the text of the source: active = survival mostly below about 52% (no sharp cut-off); inactive = mostly above about 56%.
# System: DeltatarO mutant
# Experiment: S. aureus survival, RN4220 and DeltatarO strains – OD600, teichoic acid synthesis inhibitors, primary screen (AID 463173)
# Details: S. aureus RN4220 wild type/DeltatarO growth, OD600, 18 h, hits give low values, screened at 18.75 µg/mL (by protocol)
row,SMILES,survival
1,CSc1nc(NC(N)=S)nc(NC(C)C)n1,76% (inactive)
2,Cc1cc(C)cc(NC(c2cccc(Cl)c2)c2nnc(-c3ccccc3)o2)c1 (stereo not drawn),92% (inactive)
3,CCCNC(=O)N1CCc2cc(OC)c(OC)cc2C1c1cc2cc3c(cc2[nH]c1=O)OCO3 (stereo not drawn),91% (inactive)
4,CCN1CCN(CCCNC(=O)c2cc3c(s2)-c2ccccc2OC3)CC1,88% (inactive)
5,Cc1cccc(OCC(=O)Nc2ccc(-c3nc4ccccc4o3)cc2)c1C,52% (active)
6,COc1ccc(-c2cn3nc(N4CCCC(C(=O)Nc5cc(C)ccc5C)C4)sc3n2)cc1 (stereo not drawn),76% (inactive)
7,Cc1cccc(CNC(=O)CCn2ccc3cc(S(=O)(=O)N4CCCC4)ccc32)c1,87% (inactive)
8,CCCN(CCC)C(=O)Cn1c(=O)n(CCCCCC(=O)NCc2ccccc2Cl)c(=O)c2sccc21,81% (inactive)
9,CCOc1ccccc1CNC(=O)CCn1c(=O)c2cccn2c2ccc(F)cc21,46% (inactive)
10,CCOC(=O)C1CCN(C(=O)CSc2c3c(nc4ccc(Cl)cc24)CCCC3)CC1,39% (active)
11,O=C(Cn1c2ncccc2c(=O)n1-c1ccccc1)Nc1cccc(C(F)(F)F)c1,67% (inactive)
12,CC(C)c1ccc(CNc2n[nH]c(-c3ccco3)n2)cc1,80% (inactive)
13,Cc1[nH]c2ccccc2c1C(c1ccccc1)c1cccs1 (stereo not drawn),7% (active)
14,COc1ccc(CN(Cc2ccco2)c2cnc(S(C)(=O)=O)nc2C(=O)Nc2ccc(C)c(Cl)c2)cc1,47% (inactive)
15,COc1cccc(NC(=O)c2nn(-c3ccc(C)cc3)c(=O)n(C)c2=O)c1,124% (inactive)
16,CC1C(=O)Nc2ccc(S(=O)(=O)Nc3ccccc3Br)cc2NC1=O (stereo not drawn),90% (inactive)
17,O=C(NC12CC3CC(CC(C3)C1)C2)N1CCC(O)(c2ccc3c(c2)OCO3)CC1,81% (inactive)
18,Cc1ccc(-n2c3nc(=O)n(C)c(=O)c-3cc3ccccc32)c(C)c1,99% (inactive)
19,CCCN1C(=O)C(O)(CC(=O)c2ccc(C(C)C)cc2)c2ccccc21 (stereo not drawn),142% (inactive)
20,COc1ccc(CCNC(=O)c2cc3c(=O)[nH]c4ccc(C)cc4c3s2)cc1OC,64% (inactive)
21,Cc1cc(-n2ccnc(NCCc3ccc(S(N)(=O)=O)cc3)c2=O)ccc1Br,94% (inactive)
22,CCOc1ccc(NC(=O)c2ccc3c(=O)n4nc(Nc5ccccc5C)sc4nc3c2)cc1,113% (inactive)

row,SMILES,survival
1,Cc1cc(C)cc(OCC(=O)N(Cc2ccc(Cl)cc2)C2CCS(=O)(=O)C2)c1 (stereo not drawn),59% (inactive)
2,Cc1cccc(N2CCN(c3nc4ccccc4c4nc(-c5ccccc5)nn34)CC2)c1C,92% (inactive)
3,CCC(C(=O)NCc1ccccc1Cl)n1nc(C)c2sc3ccccc3c2c1=O (stereo not drawn),103% (inactive)
4,COC(=O)Cn1c(C(=O)OC)cc2c1ccn2-c1ccc(F)cc1,93% (inactive)
5,O=S(=O)(NCc1nc2cccnc2n1Cc1ccc(F)cc1)c1ccc(Cl)s1,-5% (active)
6,Cc1ccc(-n2c(=O)c3c(cnn3C)n(CC(=O)Nc3cccc(C)c3)c2=O)cc1,64% (inactive)
7,COc1ccc(-c2cc(C(=O)N3CCN(c4ccc(F)cc4)CC3)no2)cc1OC,57% (inactive)
8,CN1CCN(C(=O)c2ccc(N(C)S(C)(=O)=O)cc2)CC1,107% (inactive)
9,CCOC(=O)C1CCCN(C(=O)c2ccc(-n3ccc4ccccc43)s2)C1 (stereo not drawn),-1% (active)
10,CCn1c(SCC(=O)Nc2ccc(C)c(C)c2)nnc1-c1nonc1NC(C)=O,110% (inactive)
11,COc1ccc2oc(=O)c(C(=O)NCc3cccnc3)cc2c1,83% (inactive)
12,Cc1ccc(NC(=O)CSc2nc3nccnc3c(=O)n2CCc2c[nH]c3ccccc23)c(C)c1,45% (active)
13,Cc1oc2cc3oc(=O)c(CC(=O)N4CCCCC4)c(C)c3cc2c1C,73% (inactive)
14,Cc1ccc(S(=O)(=O)c2nc(-c3cccs3)oc2SCc2ccc(F)cc2)cc1,62% (inactive)
15,O=S(=O)(Nc1ccc(-c2ccc(N3CCCC3)nn2)cc1)c1ccc(OC(F)(F)F)cc1,-4% (active)
16,CCc1ccc2oc(C(=O)NCC(c3ccc(OC)cc3)N3CCCCC3)c(C)c2c1 (stereo not drawn),81% (inactive)
17,COc1ccc(C(=O)Nc2nnc(S(=O)(=O)N3CCOCC3)s2)cc1,99% (inactive)
18,CCCCCn1c(CCCNC(=O)c2ccccc2)nc2ccccc21,59% (inactive)
19,Cc1cc2nc(-c3ccc(OCc4ccc(F)cc4)cc3)cc(C(F)(F)F)n2n1,34% (active)
20,CCN(CC)c1ccc(NC(=O)c2sc3nc4c(cc3c2N)CN(C)CC4)cc1,181% (inactive)
21,CC1N=C2c3ccccc3N=C(SCC(=O)NCCc3ccc(Cl)cc3)N2C1=O (stereo not drawn),80% (inactive)
22,CSCCC(NS(=O)(=O)c1cccs1)C(=O)Nc1ccc(C)c(Cl)c1 (stereo not drawn),74% (inactive)

row,SMILES,survival
1,COC(=O)c1scc(-c2ccc(C)cc2)c1S(=O)(=O)N1CCN(c2ccccc2F)CC1,118% (inactive)
2,COc1ccc2c(c1)c1c(c(=O)n(Cc3ccccc3)c(=O)n1Cc1ccc(C)cc1)n2C,80% (inactive)
3,COc1ccc(CC(=O)NCCc2sc(-c3cccc(F)c3)nc2C)cc1,68% (inactive)
4,CCOC(=O)c1c(NC(=O)c2ccc(C)c(C)c2)sc2c1CCCCC2,2% (active)
5,CC(=O)N1CCc2cc(Br)cc(S(=O)(=O)N3CCC(C(=O)Nc4cccc(C)c4C)CC3)c21,75% (active)
6,COc1ccccc1C(=O)CC1(O)C(=O)N(CC(N)=O)c2ccccc21 (stereo not drawn),61% (inactive)
7,Cc1ccc(-c2cc(NC(=O)COc3ccc(Cl)c(C)c3)on2)cc1,86% (inactive)
8,Cc1ccccc1-c1nc(CS(=O)(=O)CC(=O)Nc2c(C)cccc2C)c(C)o1,92% (inactive)
9,CCN(CC)c1nc(-c2ccccc2)nc2ccccc12,86% (inactive)
10,Cc1ccc(OCCSc2nc3ccccc3n2CC(=O)N2CCOCC2)c(C)c1,93% (inactive)
11,COc1ccc(CNC(=O)CN(C)S(=O)(=O)c2ccc3[nH]c4c(c3c2)CCCC4)cc1,70% (inactive)
12,CCCOc1cccc(C(=O)Nc2ccc(-c3nc4ccccc4o3)cc2)c1,77% (inactive)
13,Cc1oc(-c2cccc(Cl)c2)nc1CSc1nncn2c1cc1occc12,103% (inactive)
14,COc1ccc(OC)c(S(=O)(=O)NCCc2sc(-c3ccc(C)cc3)nc2C)c1,94% (inactive)
15,Cc1ccc(Cl)cc1-n1ncc2c(N3CCC(C)CC3)ncnc21,128% (inactive)
16,CC(CCc1ccccc1)NC(=O)Cn1c(=O)nc(-c2ccccc2)c2cc(Cl)ccc21 (stereo not drawn),80% (inactive)
17,Cc1ccc(NC(=O)COc2ccc(-c3nn(C)c(=O)c4ccccc34)cc2)c(C)c1,73% (inactive)
18,COc1ccc(/C=C(\C#N)c2nc3ccccc3c(=O)[nH]2)cc1OC,86% (inactive)
19,CC(C(=O)NCc1ccccc1)N1Cc2ccccc2C1=O (stereo not drawn),95% (inactive)
20,Cc1nc2c3ccccc3nc(NNC(=O)CCC(=O)O)n2n1,94% (inactive)
21,Cc1ccc(-c2cnc(NCc3ccc(C(F)(F)F)cc3)n2C)cc1,-5% (active)
22,CCOc1ccc(S(=O)(=O)Nc2ccc(OC)c(Cl)c2)c2cccnc12,70% (inactive)

row,SMILES,survival
1,CCCC1=Nc2cc(C(=O)N3CCC(C(=O)OCC)CC3)ccc2Sc2ccccc21,79% (inactive)
2,Cc1ccc2nc(-c3ccccc3F)c(Nc3ccc(Cl)cc3)n2c1,16% (inactive)
3,CCOC(=O)CNC(=O)c1cc2c(=O)n3cccc(C)c3nc2s1,179% (inactive)
4,CCS(=O)(=O)NCCc1sc2nc(-c3ccc(OC)cc3)nn2c1C,72% (inactive)
5,CCOc1ccc(NC(=O)c2oc3ccccc3c2NC(=O)c2c(F)cccc2F)cc1,91% (inactive)
6,CCOc1ccc(CNC(=O)CSc2nnc(C)c3c(C)n(-c4ccc(Cl)cc4)nc23)cc1,91% (inactive)
7,CCOC(=O)c1sc(N2C(=O)c3oc4ccccc4c(=O)c3C2c2ccc(C(C)(C)C)cc2)nc1C (stereo not drawn),51% (active)
8,CCOC(=O)c1[nH]c(Cc2[nH]c(C(=O)OCC)c(C)c2CC(=O)OC)c(CCC(=O)OC)c1C,70% (inactive)
9,N#Cc1c(-n2ncnc2-c2ccc(Br)cc2)sc2c1CCCCC2,2% (active)
10,COc1ccc(NC(=O)N2CCOc3ccc(Cl)cc32)cc1,44% (active)
11,COc1ccc(-c2cn3c(n2)sc2cc(C(=O)Nc4ccc(F)cc4Cl)ccc23)cc1,61% (inactive)
12,CCC(C)NC(=O)c1nn(-c2ccc(C)cc2)nc1CO (stereo not drawn),94% (inactive)
13,Cc1ccc(NC(=O)CSc2nc(-c3ccco3)cc(C(F)(F)F)n2)c(C)c1,63% (active)
14,C=C(C)Cn1c(SCC(=O)c2ccc(Br)cc2)nc2sc3c(c2c1=O)CCCC3,50% (inactive)
15,COc1ccc(C)c2sc(NC(=O)c3ccc(S(=O)(=O)N4CCCCC4)cc3)nc12,92% (inactive)
16,O=C(COc1ccccc1Cl)Nc1nnc(S(=O)(=O)N2CCCC2)s1,39% (active)
17,COc1ccc(C(CNC(=O)COc2ccc(Cl)c(C)c2)N2CCOCC2)cc1 (stereo not drawn),63% (inactive)
18,Cc1ccc(N2CC(NC(=O)CCc3ccccc3)CC2=O)cc1 (stereo not drawn),20% (active)
19,c1ccc2c(c1)n1cnnc1c1nncn21,85% (inactive)
20,Cc1c(CCNS(=O)(=O)c2ccccc2)sc2nc(-c3ccc(Cl)cc3)nn12,6% (active)
21,COc1ccc(-n2c(SCC(=O)Nc3cc(C)cc(C)c3)nc3c(oc4ccccc43)c2=O)cc1,70% (inactive)
22,CCN(C(=O)c1cc2c(=O)oc3ccccc3c2s1)c1cccc(C(F)(F)F)c1,145% (inactive)
